Source: PubChem BioAssay (National Center for Advancing Translational Sciences (NCATS))
Pol kappa inh-1: DNA polymerase kappa (human) inhibition. Q9UBT6. Potency, µM (highest dose often 107 µM), hits mostly inhibitors. actives 0.53% (n = 400,000). AID 588579. purified Pol kappa, fluorescent DNA synthesis assay, 10 min
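First, compounds were pin-transferred onto 10 nM Pol kappa. After 15 min at room temperature, substrate was added to 50 nM final. Fluorescence was then measured kinetically at 0 and 10 min.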
Pol eta inh-1: inhibitors of human DNA polymerase eta. Q9Y253. recombinant Pol eta, fluorescent DNA replication assay. Potency, µM (doses to about 114 µM), usual class: inhibitors. actives 1.2% (n = 390,000). AID 588591
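Fluorescent replication assay: 50 nM final substrate added after a 15 min room-temperature compound preincubation with 10 nM enzyme. Signal taken at 0 min and again at 10 min.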
POLB inh: DNA polymerase beta (human) inhibition; P06746; Pol beta primer extension/strand displacement, fluorescence kinetic; Potency, µM (top dose mostly 114 µM), actives largely listed as inhibitors; actives 1.3% (n = 340,000); AID 485314
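Preincubation: enzyme (10 nM) with compound, 15 min, RT. Reaction: substrate added to 50 nM final. Reads: 0 and 10 min. Analysis: normalized, Hill fit.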
Pol iota inh: inhibitors of human DNA polymerase iota; Q9UNA4; Pol iota fluorescent replication assay, 10 min; Potency, µM (series often up to 115 µM), actives largely listed as inhibitors; actives 1% (n = 390,000); AID 588590
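Pol iota at 10 nM preincubated 15 min with compounds at room temperature; reaction started with fluorescent substrate, 50 nM final. Fluorescence read kinetically at 0 and 10 min; buffer-only wells as negative control.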
L3MBTL1 block: inhibitors of human L3MBTL1; Q9Y468; AlphaScreen L3MBTL1–H3K9me1 peptide binding; Potency, µM (series often up to 57.1 µM), most hits filed as inhibitors; actives 0.66% (n = 230,000); AID 485360; note: nearly all actives have a fitted effect of over 60% in size
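AlphaScreen proximity signal between nickel-chelate acceptor and streptavidin donor beads (final 10 ug/mL) reports binding of 50 nM L3MBTL1 to 75 nM biotin-H3 K9me1 peptide; complex incubated with compounds 30 min at room temperature; cefsulodin titration as control.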
Pol kappa inh-2: Pol kappa (human) inhibition, cherry-pick confirmation; shares compounds with Pol eta inh-1; purified Pol-kappa, fluorescent strand-displacement substrate; Potency, µM, actives largely listed as inhibitors; actives 76% (n = 920); AID 720501
Pol eta inh-2: Pol eta (human) inhibition, cherry-pick confirmation | shares compounds with Pol eta inh-1 | actives 64% (n = 2,600) | Potency, µM, most hits filed as inhibitors | AID 720502 | Pol eta primer extension, TAMRA/BHQ fluorescence, 10 min
Hits are given with their value; . = inactive; ? = inconclusive; / = no result given; [ ] = dose if it differs, or a comment. Rows were chosen to be rich in hits. Some 2.4% of all compounds tested hit in one or more screens of this group. Calls come from the whole dose curve; as a rule, active = well fitted curve in the direction sought with a large enough effect; inconclusive = small, poorly fitted or top-dose-only effect, or another doubt; inactive = no such curve, though single readings can be large; an effect the other way counts as inactive or inconclusive.

SMILES	Pol kappa inh-1	Pol eta inh-1	POLB inh	Pol iota inh	L3MBTL1 block	Pol kappa inh-2	Pol eta inh-2
Cn1c(C(=O)NCCOc2ccccc2Cl)cc(=O)n(C)c1=O	.	.	.	.	/	/	/
Cc1ccc(S(=O)(=O)N2CCN(Cc3ccsc3)CC2)cc1	.	?	.	.	.	/	/
COc1cccc(N2C(=O)NC(=O)/C(=C/c3ccc([N+](=O)[O-])s3)C2=O)c1	31.6µM	14.1µM	?	?	/	/	26.9
COc1cccc(N2C(=O)/C(=C/c3ccc(C)o3)C(=O)NC2=S)c1	.	12.6µM	44.7µM	?	/	29.9	60.1
O=C1NC(=O)N(Cc2ccccc2)C(=O)/C1=C/C=C/c1ccco1	.	35.5µM	?	14.1µM	28.2µM	/	?
CC(C)c1ccc(N2C(=O)NC(=O)/C(=C\C=C\c3ccco3)C2=O)cc1	39.8µM	20µM	?	8.91µM	/	/	75.7
CCC1(O)C(=O)OCc2c1cc1n(c2=O)Cc2cc3cc(O)ccc3nc2-1 (configuration not stated)	?	17.8µM	/	22.4µM	/	/	75.7
O=C1NC(=O)N(c2ccccc2F)C(=O)/C1=C/c1ccc(Sc2nc3ccccc3[nH]2)o1	22.4µM	20µM	22.4µM	?	?	26.7	30.1
O=c1c2ccccc2nc(/C=C/c2ccc(O)cc2)n1-c1ccc(O)cc1	.	?	?	.	/	/	/
CCCN1CCCC(c2cccc(O)c2)C1 (configuration not stated)	/	.	.	.	/	/	/
COc1ccc(-n2c(/C=C/c3ccc(O)c(OC)c3)nc3ccccc3c2=O)cc1	.	.	.	.	.	/	/
CCOc1ccc(N2C(=O)NC(=O)/C(=C\c3cc(OC)c(OC)cc3[N+](=O)[O-])C2=O)cc1	.	.	.	?	.	/	/
